High-throughput results from PubChem.
Hits are enriched below; roughly 6.1% of the tested compounds scored in any of these assays.
Gal4-VP16 FLuc – VP16 counterscreen qHTS for inhibitors of ROR gamma transcriptional activity | 3.5% of 310,000 active | Drosophila S2 Gal4-VP16 UAS-luciferase, luminescence, 20 h | Potency, µM (doses to about 53.6 µM), for the others: top-dose activity, negative = inhibition, usual class: inhibitors;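 further: Gal4-VP16 expression switched on by copper sulfate through the metallothionein promoter; on the % scale 0 is the no-effect control and ±100 the full control effect; nearly all actives have a fitted effect of over 50% in size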
ATXN2 expr inh – Primary qHTS for Inhibitors of ATXN expression. HEK-293 ATXN2-luciferase reporter, luminescence, 24 h. Potency, µM (doses to about 57 µM), without a hit: at the highest dose activity change, negative = inhibition, usual class: inhibitors. 0.72% of 360,000 active. AID 1745845, 2022; further: on the % scale 0 is the no-effect control and ±100 the full control effect; nearly all actives have a fitted effect of over 55% in size
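qHTS (up to 57 uM final) was run with 24 h compound exposure of reporter cells at 37 °C. Each well was multiplexed: SteadyGlo luminescence measured ATXN2-luciferase expression after a fluorogenic Gly-Phe-AFC viability readout (25 uM final).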
HepG2 tox – qHTS for Inhibitors of TGF-b: Cytotox Counterscreen. HepG2 CAGA-GFP viability, ATP luminescence, 18 h. Potency, µM (top dose mostly 46.1 µM), for the others: at the top dose activity change, negative = cytotoxicity, hits mostly cytotoxic. 0.76% of 410,000 active. AID 588856, 2011
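CellTiter-Glo luminescence gave cytotoxicity after 18 hours at 37 degrees C. The cells were HepG2 CAGA-GFP in 1% FBS DMEM, stimulated with 500 pg/mL TGF-beta after compound addition. %Activity was normalised to no-cell wells (complete cell-killing) and DMSO (no toxicity), and curves were fitted and classified.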
TGFb SMAD3 inh – qHTS for Inhibitors of TGF-b; HepG2 CAGA-GFP TGF-b/SMAD3 reporter, GFP fluorescence, 18 h; TGF-beta stimulated, 500 pg/mL final; Potency, µM (titrated, usually from 46.1 µM), without a hit: top-dose activity, negative = inhibition, actives largely listed as inhibitors; 1.2% of 410,000 active; further: on the % scale 0 is the no-effect control and ±100 the full control effect; nearly all actives have a fitted effect of over 65% in size
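Cell-based qHTS in HEPG2 carrying a CAGA-GFP Smad reporter; compounds added before 500 pg/mL final TGF-beta, 18 h incubation at 37 degrees C, GFP fluorescence quantified per cell by imaging cytometry.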
ATXN viability – Viability Counterscreen for Primary qHTS for Inhibitors of ATXN expression; S2 cells (HEK-293 line with an ATXN2-luciferase reporter) viability, CellTiter-Fluor protease fluorescence, 24 h; Potency, µM (highest dose often 56.7 µM), most hits filed as cytotoxic; 0.49% of 400,000 active; AID 651635, 2014; further: nearly all actives have a fitted effect of over 40% in size
RORgamma inh – qHTS for inhibitors of ROR gamma transcriptional activity; Potency, µM (titrated, usually from 53.6 µM), for the others: at the highest dose activity change, negative = inhibition, actives largely listed as inhibitors; Drosophila S2 Gal4-RORgamma UAS-luciferase reporter, 20 h; AID 2551, 2010; Nuclear receptor ROR-gamma (Mus musculus), P51450; 5.4% of 310,000 active; further: on the % scale 0 is the no-effect control and ±100 the full control effect; nearly all actives have a fitted effect of over 60% in size
Target sequence (P51450 whole entry, looked up, the tested form may be a part): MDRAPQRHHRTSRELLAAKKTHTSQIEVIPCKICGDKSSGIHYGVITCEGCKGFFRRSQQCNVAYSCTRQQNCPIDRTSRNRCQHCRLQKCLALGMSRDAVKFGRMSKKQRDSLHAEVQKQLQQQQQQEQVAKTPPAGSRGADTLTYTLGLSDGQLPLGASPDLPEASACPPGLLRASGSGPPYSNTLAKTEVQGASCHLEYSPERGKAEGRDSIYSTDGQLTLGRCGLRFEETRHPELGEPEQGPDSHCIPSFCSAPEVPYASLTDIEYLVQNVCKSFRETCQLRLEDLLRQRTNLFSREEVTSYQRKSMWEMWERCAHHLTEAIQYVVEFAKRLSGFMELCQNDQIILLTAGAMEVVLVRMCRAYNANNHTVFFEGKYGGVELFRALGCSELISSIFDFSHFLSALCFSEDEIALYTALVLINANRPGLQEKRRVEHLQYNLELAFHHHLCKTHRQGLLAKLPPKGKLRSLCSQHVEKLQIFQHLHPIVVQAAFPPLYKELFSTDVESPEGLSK
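Schneider cells (Drosophila), stable Gal4 DBD–ROR gamma + UAS-luc; 1 hr cmpd preincubation; Cu2+ induction 700 uM final; 20 hr ambient; luminescence.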
Active calls of the source: *; [ ] = another dose, or the depositor's remark. The call rests on the fitted dose curve; in most records, active means well fitted curve in the direction sought with a large enough effect; inconclusive means small, poorly fitted or top-dose-only effect, or another doubt; inactive means no such curve, though single readings can be large; an effect the other way counts as inactive or inconclusive. Potency means the concentration at half of the fitted maximal effect.

Results for CN1CCc2c(sc(NC(=O)c3ccco3)c2C(N)=O)C1 ?
Gal4-VP16 FLuc: -11%; ATXN2 expr inh: 11%; HepG2 tox: -21%; TGFb SMAD3 inh: -6%; ATXN viability: inactive; RORgamma inh: -2%

What do the screens show for `Cc1cc2c(cc1C)N[C@]1(C[C@H]3CCCC(=O)N4CC[C@@H](C1)[C@@H]34)C(=NC1CCCCC1)N2`?
HepG2 tox: -27%; TGFb SMAD3 inh: inconclusive

What do the screens show for `O=C(NC(=S)N1CCCCCC1)c1ccc(Cl)cc1Cl`?
Gal4-VP16 FLuc: 1µM*; ATXN2 expr inh: -26%; HepG2 tox: -24%; TGFb SMAD3 inh: -8%; ATXN viability: inactive; RORgamma inh: 0.35µM*

How did Cc1ccc(CSc2nnc(SCC(=O)N/N=C/c3c[nH]c4ccccc34)s2)cc1 do in these assays?
Gal4-VP16 FLuc: inconclusive; ATXN2 expr inh: inconclusive; HepG2 tox: -19%; TGFb SMAD3 inh: 3%; RORgamma inh: -37%

How did O=C(OC(c1ccc(NS(=O)(=O)c2ccccc2)cc1)(C(F)(F)F)C(F)(F)F)c1ccccc1 do in these assays?
Gal4-VP16 FLuc: inconclusive; ATXN2 expr inh: inconclusive; HepG2 tox: -69%; TGFb SMAD3 inh: inconclusive; ATXN viability: inconclusive; RORgamma inh: 14µM*

Results for CC1(C)CCC[C@@](C)([C@H]2CC[C@]3(C)[C@@H]2[C@H](O)C[C@@H]2[C@@]4(C)CC[C@H](O)C(C)(C)[C@@H]4CC[C@]23C)O1 ?
Gal4-VP16 FLuc: 5%; RORgamma inh: 20%

Results for CC(=O)Nc1ccc(S(=O)(=O)NC2=C(N3CCN(C)CC3)C(=O)c3ccccc3C2=O)cc1 ?
Gal4-VP16 FLuc: -30%; HepG2 tox: -61%; TGFb SMAD3 inh: inconclusive; ATXN viability: 14µM*; RORgamma inh: 13µM*

How did CCc1cnc2ccccc2c1/C=C/c1ccc(N(C)C)cc1 do in these assays?
HepG2 tox: -14%; TGFb SMAD3 inh: inconclusive

Results for COc1ccc(Nc2nc(NN)nc(Nc3ccc(OC)cc3)n2)cc1 ?
Gal4-VP16 FLuc: inconclusive; HepG2 tox: -7%; TGFb SMAD3 inh: 12%; ATXN viability: inactive; RORgamma inh: -36%[1.91 µM]

Results for Cc1ccc(C(=O)C(C(=O)/C=C/c2ccccc2)=C2SCCCS2)cc1 ?
Gal4-VP16 FLuc: 14µM*; ATXN2 expr inh: 13µM*; HepG2 tox: -83%; TGFb SMAD3 inh: -20%; RORgamma inh: 3.5µM*

What do the screens show for `CC(C)Oc1cc(NC(=O)CS(=O)CC(=O)Nc2cccc(C(F)(F)F)c2)c(Cl)cc1Cl` (stereo not given)?
Gal4-VP16 FLuc: inconclusive; ATXN2 expr inh: -22%; HepG2 tox: -114%; TGFb SMAD3 inh: 11µM*; ATXN viability: inactive; RORgamma inh: 34%

How did CN(C(=O)C=Cc1ccccc1)c1ccccc1 do in these assays?
ATXN2 expr inh: 32%; HepG2 tox: -9%; TGFb SMAD3 inh: -3%; ATXN viability: inactive

What do the screens show for `COc1ccc(/C=N/Nc2cc(C)nc3ccc(Br)cc23)cc1`?
Gal4-VP16 FLuc: inconclusive; ATXN2 expr inh: inconclusive; HepG2 tox: 6.3µM*; TGFb SMAD3 inh: 11µM*; ATXN viability: inconclusive; RORgamma inh: 13µM*

What do the screens show for `N#C/C(=C\c1ccc([N+](=O)[O-])o1)C(=O)Nc1ccc(F)cc1`?
Gal4-VP16 FLuc: inconclusive; ATXN2 expr inh: inconclusive; HepG2 tox: -6%; TGFb SMAD3 inh: -20%; ATXN viability: inactive; RORgamma inh: inconclusive

Results for COc1ccc(-n2c(SCC(=O)Nc3ccc4c(c3)OCO4)nc3c([nH]c4ccccc43)c2=O)cc1 ?
ATXN2 expr inh: 16%; HepG2 tox: -16%; TGFb SMAD3 inh: -6%; ATXN viability: inactive

What do the screens show for `CN(C)CCSc1nnc(-c2ccccc2)o1`?
Gal4-VP16 FLuc: -10%; ATXN2 expr inh: 29%; HepG2 tox: -9%; TGFb SMAD3 inh: -7%; ATXN viability: inactive; RORgamma inh: -41%

How did O=C(Nc1ccccc1N1CCCC1)c1ccc([N+](=O)[O-])o1 do in these assays?
Gal4-VP16 FLuc: inconclusive; ATXN2 expr inh: inconclusive; HepG2 tox: -81%; TGFb SMAD3 inh: 25µM*; ATXN viability: inconclusive; RORgamma inh: 2µM*

Results for NC(=O)N/N=C/c1sc(N2CCCCC2)nc1-c1cccs1 ?
HepG2 tox: -45%; TGFb SMAD3 inh: inconclusive; ATXN viability: inconclusive

Results for COc1cc([C@H]2Oc3cc([C@H]4Oc5cc(O)cc(O)c5C(=O)[C@H]4O)ccc3O[C@H]2CO)ccc1O ?
ATXN2 expr inh: -13%

How did CCOC(=O)c1c(NC(C)=O)sc(/C(C)=N/Nc2ccc(C(=O)O)cc2)c1C do in these assays?
Gal4-VP16 FLuc: inconclusive; ATXN2 expr inh: -10%; HepG2 tox: -14%; TGFb SMAD3 inh: 4%; ATXN viability: inactive; RORgamma inh: 11µM*

What do the screens show for `COc1ccc(C(=O)N/N=C/c2c[nH]c3ccccc23)cc1`?
Gal4-VP16 FLuc: 3%; ATXN2 expr inh: 39%; HepG2 tox: -28%; TGFb SMAD3 inh: 10%; ATXN viability: inconclusive; RORgamma inh: 0%

Results for C[C@@H]1C[C@@H](CC(=O)NCC2Cc3cccc(-c4ccncc4)c3O2)NC(=S)N1 (stereo not given in full) ?
ATXN viability: inactive

Results for O=C(N/N=C/c1cccs1)c1ccc(NC(=O)c2ccccc2Cl)cc1 ?
Gal4-VP16 FLuc: inconclusive; ATXN2 expr inh: inconclusive; HepG2 tox: 4%; TGFb SMAD3 inh: 1%; ATXN viability: inactive; RORgamma inh: 10µM*

What do the screens show for `NS(=O)(=O)c1ccc(NC(=S)NC(=O)c2ccc3c(c2)OCO3)cc1`?
Gal4-VP16 FLuc: inconclusive; ATXN2 expr inh: 31%[11.3 µM]; HepG2 tox: 1%; TGFb SMAD3 inh: 12%; ATXN viability: inactive; RORgamma inh: inconclusive

Results for C=C1C(=O)OC2CC1C(O)CC(C)=CCCC(C)=CC(O)CC2C (stereo not given) ?
ATXN2 expr inh: inconclusive; HepG2 tox: -113%; TGFb SMAD3 inh: 11µM*

How did CCN(CC)CCNC(=O)c1ccc(NC(=O)c2cn(-c3ccccc3)nc2-c2cccs2)cc1 do in these assays?
Gal4-VP16 FLuc: -19%; ATXN2 expr inh: inconclusive; HepG2 tox: 11µM*; TGFb SMAD3 inh: inconclusive; RORgamma inh: -39%
